Unmarked numbers belong to inactive results. Active and inactive are the calls of the source. Unless noted, no stated cut-off is given here; in the data, active means inhibition above about 44%; inactive means the rest.
Tests used:
[1] = StAR promoter reporter inhibitors, counter-screen for LRH-1 inverse agonist project, cell-based, luminescence, high throughput (AID 651611; in the data active means inhibition above about 28%); conditions: StAR promoter luciferase reporter counterscreen, at 3.6 µM, active compounds read high
[2] = molecular target: Nuclear receptor subfamily 5 group A member 2 (Homo sapiens) (UniProt O00482); experiment: NR5A2 activity suppression in reporter cells – cell-based, luminescence, confirmation (AID 651613; in the data active means inhibition above about 42%;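 further: HEK293T cells co-transfected with LRH-1 and StAR promoter luciferase reporter; 0% = vehicle wells and 100% = parental cells lacking receptor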); conditions: cell-based LRH-1 luciferase reporter, inverse agonism; at 3.6 µM; active compounds read high
[3] = molecular target: Steroidogenic factor 1 (Homo sapiens) (UniProt Q13285); experiment: inverse agonism at SF1 nuclear receptor – cell-based, luminescence, high throughput, counter-screen for LRH-1 inverse agonist project (AID 651614); conditions: cell-based SF1 luciferase reporter, at 3.6 µM, active compounds read high;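 further: cells cotransfected with StAR promoter reporter and SF1 expression vector; 0% = vehicle on cells with receptor and 100% = vehicle on cells lacking receptor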
[4] = compounds suppressing VP16-driven luciferase signal – cell-based, luminescence, high throughput, counter-screen for LRH-1 inverse agonist project (AID 651615; in the data active means inhibition above about 33%); conditions: Gal4-VP16 luciferase reporter cells, at 3.6 µM, active compounds read high

Chain of Steroidogenic factor 1 (Homo sapiens) (Q13285 whole entry, looked up, the tested form may be a part): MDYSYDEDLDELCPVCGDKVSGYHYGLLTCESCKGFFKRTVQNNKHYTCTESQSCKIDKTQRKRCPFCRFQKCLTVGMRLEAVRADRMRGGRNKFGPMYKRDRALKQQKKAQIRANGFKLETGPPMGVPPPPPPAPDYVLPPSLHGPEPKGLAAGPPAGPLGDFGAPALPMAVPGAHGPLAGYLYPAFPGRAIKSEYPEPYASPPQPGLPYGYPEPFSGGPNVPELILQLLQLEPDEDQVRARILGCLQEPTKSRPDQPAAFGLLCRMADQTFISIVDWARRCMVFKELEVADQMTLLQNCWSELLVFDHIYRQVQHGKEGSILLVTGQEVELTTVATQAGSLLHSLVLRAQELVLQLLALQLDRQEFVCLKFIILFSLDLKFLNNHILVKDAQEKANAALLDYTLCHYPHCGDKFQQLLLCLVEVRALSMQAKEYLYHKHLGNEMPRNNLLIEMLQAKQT
Chain of Nuclear receptor subfamily 5 group A member 2 (Homo sapiens) (O00482 whole entry, looked up): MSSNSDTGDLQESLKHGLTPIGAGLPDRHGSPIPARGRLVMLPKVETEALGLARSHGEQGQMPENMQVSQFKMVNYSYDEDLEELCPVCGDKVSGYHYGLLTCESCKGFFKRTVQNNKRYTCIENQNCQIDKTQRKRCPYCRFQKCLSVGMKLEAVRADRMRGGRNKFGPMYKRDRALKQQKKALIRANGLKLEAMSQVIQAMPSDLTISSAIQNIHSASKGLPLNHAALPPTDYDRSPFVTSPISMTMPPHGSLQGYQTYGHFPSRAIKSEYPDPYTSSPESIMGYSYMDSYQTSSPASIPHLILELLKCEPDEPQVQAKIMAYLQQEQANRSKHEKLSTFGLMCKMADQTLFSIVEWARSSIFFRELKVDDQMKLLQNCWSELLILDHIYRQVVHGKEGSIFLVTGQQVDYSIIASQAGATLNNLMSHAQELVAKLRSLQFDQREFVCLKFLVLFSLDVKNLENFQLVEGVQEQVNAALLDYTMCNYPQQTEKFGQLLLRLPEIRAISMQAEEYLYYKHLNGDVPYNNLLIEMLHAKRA

Structure (SMILES)	inhibition [1]	inhibition [2]	inhibition [3]	inhibition [4]
Cc1ccc(NNC(N)=S)cc1Cl	11.6%	53.4% (active)	50.5% (active)	1.11%
Cc1ccc(-n2nc(C)c(NC(=O)CCl)c2C)cc1C	57.9% (active)	66.8% (active)	66.8% (active)	-60.3%
O=C(NCCN1CCOCC1)c1ccc2c(c1)N(Cc1ccccc1F)C(=O)CS2	11.1%	42.4% (active)	36.2%	-9.87%
CSc1ccc(COC(=O)c2cc([N+](=O)[O-])ccc2N2CCOCC2)cc1	61.7% (active)	57.5% (active)	65.8% (active)	36.6% (active)
Cc1c(NC(=O)c2ccc([N+](=O)[O-])o2)cccc1-c1nc2ncccc2o1	13.3%	66.2% (active)	58.7% (active)	-13.2%
N#Cc1ccc(NC(=O)COc2ccc(-n3cnnn3)cc2)cc1	11.7%	38.2%	35.9%	-2.83%
CCOc1ccc(OCCC(=O)OCC(=O)Nc2ccc3c(c2)OCCO3)cc1	-6.27%	41.5% (active)	37.1%	-6.23%
Cc1cc(NC(=O)C(Cl)Cl)cc2c1OCO2	10.4%	59.2% (active)	45.6% (active)	-10.1%
Nc1nc2ccccc2cc1C(=O)NCc1ccc(-c2ccccc2)cc1	24.6%	59.4% (active)	58.6% (active)	55.9% (active)
CCOc1ccc(Cc2nnc(SCC(=O)Nc3ccc(C(C)=O)cc3)[nH]c2=O)cc1	1.5%	52% (active)	40.9%	-7.62%
CS(=O)(=O)c1ccc(-c2cc(NC=O)c3ncc(-c4ccc(F)cc4)n3c2)cc1	13.9%	56% (active)	55% (active)	1.21%
COc1ccc(CCNC(=O)CSc2nnc(CNC(=O)c3cccs3)o2)cc1OC	4.32%	56.7% (active)	50% (active)	1.47%
CCCCCCCn1ccc(=N)cc1	44.1% (active)	86.7% (active)	77.7% (active)	67.9% (active)
Cc1cccc(-n2ncc3c2CCCC3NC(=O)C2(C(N)=O)CC2)c1C (centres undefined)	16.4%	55% (active)	48.4% (active)	50% (active)
O=C(c1ccco1)N1CCN(C(=O)c2ccc(COc3ccc(Cl)cc3Cl)o2)CC1	5.02%	49% (active)	46.2% (active)	-11.1%
CCOc1ccc(NC(=O)COC(=O)COc2cccc3c2OC(C)(C)C3)cc1	1.8%	61.5% (active)	60.5% (active)	-1.47%
O=C(N/N=C/c1cc2c3c(c1O)CCCN3CCC2)c1ccccc1O	83.4% (active)	103% (active)	87.2% (active)	70.4% (active)
COc1ccc(CCNC(=O)CN2C(=O)NC3(CCCCC3C)C2=O)cc1 (centres undefined)	3.33%	66.3% (active)	66.7% (active)	-17%

Structure (SMILES)	inhibition [1]	inhibition [2]	inhibition [3]	inhibition [4]
O=C1c2cc(F)ccc2-n2c1nc1ccccc1c2=O	50.5% (active)	72.4% (active)	73.9% (active)	67.9% (active)
Cc1sc(NC(=S)NC(=O)CCc2ccccc2)c(C(N)=O)c1C	54% (active)	35.5%	38.1%	11.8%
CCCc1nnc2n1N=C(c1ccc(OC)c(OC)c1)CS2	4.71%	38.7%	26.3%	-24.8%
CC(=O)NC(Cc1c[nH]c2ccccc12)C(=O)OCC(=O)Nc1ccc2c(c1)OCO2 (centres undefined)	12.4%	56.8% (active)	56.7% (active)	-12.7%
O=C(c1cc(-c2ccco2)nc2ccccc12)N(Cc1nnc(-c2ccc(Cl)cc2)o1)C1CC1	-6.37%	-5.73%	2.98%	-2.77%
On1ccccc1=S	86.8% (active)	83.1% (active)	82.3% (active)	87.5% (active)
CCCC(=O)N1CCN(c2ccc(NC(=O)c3ccc([N+](=O)[O-])o3)cc2)CC1	-1.48%	52.9% (active)	55.4% (active)	-18.4%
Cc1onc(-c2c(F)cccc2Cl)c1C(=O)c1ccc(F)cc1	2%	46.1% (active)	46.2% (active)	-8.21%
O=C(Nc1ccc(N2CCN(C(=O)c3ccco3)CC2)cc1)c1ccc2c(c1)OCO2	23.4%	48.3% (active)	50.7% (active)	60.5% (active)
O=C(c1ccc(Oc2ccc(Cl)cc2)c([N+](=O)[O-])c1)N1CCCC1	-14.7%	33.5%	38%	-0.01%
Nc1ccc(Br)c2cccnc12	3.69%	26.2%	24.8%	-9.28%
CCOc1ccccc1C(=O)Nc1cc2c(cc1N1CCCC1)n(CC)c(=O)n2CC	52.6% (active)	48.8% (active)	53.5% (active)	49.6% (active)
COc1cc([N+](=O)[O-])ccc1NC(=O)C[n+]1ccccc1	15.1%	58.8% (active)	55.6% (active)	3.98%
S=C(Nc1ccc(Br)cc1)Nc1ccc2c(c1)OCCO2	-74.4%	-51.1%	-27.8%	-71.3%
O=[N+]([O-])c1ccc(S(=O)Cc2ccccc2)c([N+](=O)[O-])c1 (centres undefined)	8.41%	43.5% (active)	22.4%	16.7%
COc1ccc(CCNC(=O)CSc2nc3[nH]c(=O)cc(O)c3s2)cc1	17.6%	60.7% (active)	51.7% (active)	-3.78%
C/C(=N\Nc1cc(C(F)(F)F)ccc1Cl)c1ccncc1	2.53%	40%	47.6% (active)	3.73%
CC(=O)N1CCN(c2ccc(NC(=O)c3ccc([N+](=O)[O-])o3)cc2Cl)CC1	22.9%	60% (active)	65.1% (active)	-26.3%
